# Screening data deposited in PubChem BioAssay by National Center for Advancing Translational Sciences (NCATS).
# Compounds with a hit are over-represented: about 7.2% of the library has one in this group of screens.
# FMDV inh: foot and mouth disease virus antiviral activity; Potency, µM (doses to about 57.9 µM), inactives show top-dose activity change, negative = inhibition, most hits filed as inhibitors; actives 1.2% (n = 410,000); FMDV antiviral cell-based qHTS; calls by dose curve; tested in HEK293T cells; also: read-out not given here; nearly all actives have a fitted effect of over 45% in size
# Sm TGR block: inhibitors of Schistosoma mansoni thioredoxin glutathione reductase | Potency, µM (titrated, usually from 114 µM), inactives show at the top dose activity change, negative = inhibition, most hits filed as inhibitors | Q962Y6 | purified TGR, DTNB reduction, TNB absorbance 405 nm | actives 3% (n = 360,000); also: nearly all actives have a fitted effect of over 60% in size
#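 Kinetic colorimetric format: TGR-catalysed, NADPH-driven DTNB reduction monitored via TNB absorbance. Enzyme dispensed at 20 nM; compound exposure 15 min at room temperature before reaction start.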
# Marburg entry inh: blocks Marburg virus binding to or entry into cells. Potency, µM (series often up to 37.8 µM), without a hit: at the top dose activity change, negative = inhibition, most hits filed as inhibitors. Marburg virus pseudotyped entry inhibition, cell reporter. AID 540276. actives 1.8% (n = 300,000); calls by dose curve; tested in HEK293 cells
# RE007 growth inh: less growth of the S. pombe RE007 Vpr strain | S. pombe RE007 Vpr strain, BacTiter-Glo ATP luminescence, 24 h | Potency, µM (series often up to 92.2 µM), for the others: top-dose activity change, negative = less growth, most hits filed as inhibitors | actives 0.21% (n = 360,000) | AID 651644; active = well fitted falling curve with a large enough effect; inconclusive = small, poorly fitted or top-dose-only effect; inactive = no such curve, though single readings can be large or run the other way; also: nearly all actives have a fitted effect of over 50% in size
#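 Fission yeast strain RE007, carrying one chromosomally integrated HIV-1 vpr copy, was seeded at OD 0.01 in PMG+AL medium with 23 nL pinned compound. After 24 h at 30 °C and 99% humidity, viability was read by BacTiter-Glo luminescence.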
# Lassa entry inh: blocks Lassa virus binding to or entry into cells; actives 1.2% (n = 300,000); Lassa virus pseudotype entry inhibition, cell reporter; Potency, µM (titrated, usually from 37.9 µM), for the others: top-dose activity change, negative = inhibition, actives largely listed as inhibitors; calls by dose curve; tested in HEK293 cells; also: nearly all actives have a fitted effect of over 50% in size
# HCV inhibitor: blocks hepatitis C virus; Potency, µM (doses to about 41.8 µM), for inactives: at the highest dose activity change, negative = inhibition, most hits filed as inhibitors; Huh7.5.1 HCVcc-Cre infection, luciferase reporter, 44 h; actives 3.4% (n = 340,000); AID 651820
#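 1,000 cells/well; 4 h culture; + compound; + HCVcc-Cre (~0.5 moi); 44 h; luciferase substrate, RT 15 min; read 15 sec.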
# An asterisk follows results filed as active; u = inconclusive; x = no result given; ! = not active in a repeat; [ ] = another dose, or the depositor's remark. Unless noted, calls follow the shape of the dose curve; as a rule, active = well fitted curve in the direction sought with a large enough effect; inconclusive = small, poorly fitted or top-dose-only effect, or another doubt; inactive = no such curve, though single readings can be large; an effect the other way counts as inactive or inconclusive. % is scaled to controls: 0 for no effect and ±100 for the full control effect; potency is read from the fitted curve at half-maximal effect.
SMILES,FMDV inh,Sm TGR block,Marburg entry inh,RE007 growth inh,Lassa entry inh,HCV inhibitor
CCOc1ccc(NC(=O)Cn2cnc3sc(C)c(S(=O)(=O)N4CCN(c5ccccc5OC)CC4)c3c2=O)cc1,0%,-3%,u,x,-22%[46.1 µM],x
Cc1nn(C)c(Cl)c1NC(=O)OCc1ccc(Cl)cc1Cl,u,1%,u,3%,-25%,10µM*
COC(=O)[C@@]1(Cc2ccc(F)cc2)[C@H]2c3cc(C(=O)N4CCCC4)n(CCc4c[nH]c5ccccc45)c3C[C@H]2CN1C(=O)c1ccccc1,-13%,x,x,-1%,x,x
CCOc1ccc(-n2c(SCC(=O)Nc3ccc4c(c3)OCCO4)nc3c([nH]c4ccccc43)c2=O)cc1,-21%,3%,x,x,13%[46.1 µM],x
COCCNC(=O)CCn1c(=O)c2cc(OC)c(OC)cc2n(CC(=O)Nc2ccc(Cl)cc2F)c1=O,-12%,-6%,7%[46.1 µM],x,-10%[46.1 µM],x
O=C(NCC1CCCO1)c1ccc2c(=O)n(Cc3ccc(Cl)cc3)c(=S)[nH]c2c1 (configuration not stated),-11%,2%,u,-7%,u,10%
O=C(CNC(=O)c1ccco1)N/N=C/c1ccc(O)cc1O,7%,2%,x,0%,x,-1%
COc1ccc(CCNC(=O)Cn2c(=O)n(Cc3ccco3)c(=O)c3ccc(Cl)cc32)cc1OC,0%,-17%,u,-5%,-6%,11µM*!
COc1cc(CC(=O)Nc2cccc(S(=O)(=O)N(C)c3ccccc3)c2)cc(OC)c1OC,22µM*,x,x,2%,x,10µM*
c1ccc(Cc2nnc(N3CCCCC3)c3ccccc23)cc1,-12%,21%,-1%[46.1 µM],4%,3%,-5%
COc1ccc(C(=O)N(c2ccc(OC)cc2)S(=O)(=O)c2cccs2)cc1,-19%,-1%,u,0%,-19%,1%
Cc1cc(C)nc(SC2CC(=O)N(c3ccc(Br)cc3)C2=O)n1 (configuration not stated),-7%,50µM*,-12%[46.1 µM],5%,-3%[46.1 µM],-7%
O=C(O)c1ccc(/C=C2\SC(=S)N(Nc3ccccc3)C2=O)cc1,13%,3.2µM*,u,17%,-12%,-20%
Cc1cccc2[nH]c3c(N4CCC5(CC4)OCCO5)ncnc3c12,40µM*,3%,u,-2%,-23%,8.9µM*
CC(C)(C)c1ccc(CSc2ccc(S(=O)(=O)N3CCOCC3)cn2)cc1,u,-6%,x,17%,x,10µM*
CCCCc1c(-c2cccc(F)c2)ncn1CCc1ccccc1OC,25µM*,x,x,-14%,x,x
CC(C)C1Nc2ccc(C(=O)O)cc2C2C=CCC21 (configuration not stated),-20%,20µM*,17%,3%,0%,6%
CCOC(=O)c1ccccc1NC(=O)C1CC(=O)N(C(C)(C)C)C1 (configuration not stated),5%,-14%,x,0%,x,21%
Fc1ccc(-c2ncn(C3CCNCC3)c2-c2ccnc(Oc3ccc(Oc4ccccc4)cc3)n2)cc1,x,x,x,x,13µM*,x
CCOC(=O)c1ccc(N2C(=O)C3CC=CCC3C2=O)cc1 (configuration not stated),x,3%,23%,18%,7%,-3%
COc1ccc(N2C(=O)/C(=C/c3ccc(OC)c(OC)c3)C(=O)NC2=S)cc1,-16%,10µM*,x,20%,x,14%
CC[C@@]1(c2cccc(C)c2)C(=O)N(C(=O)OC)N1C(=O)OC,-21%,1.6µM*,x,9%,x,16%
CCN(CC)CCn1c(=N)n(CC(O)COc2ccccc2)c2ccccc21 (configuration not stated),-24%,13%,4.5µM*,-12%,6%,u
COCCCNc1nc2c(c(=O)n(C)c(=O)n2C)n1Cc1cccc(OC)c1,u,1%,-27%[46.1 µM],1%,-24%,u
COc1ccc(/C=C/c2ccc(=O)n(Cc3ccccc3)n2)cc1,-22%,-22%,-29%[46.1 µM],30%,5µM*,u
SMILES,FMDV inh,Sm TGR block,Marburg entry inh,RE007 growth inh,Lassa entry inh,HCV inhibitor
CC(C)Cc1nc2cc(NS(=O)(=O)N(C)C)cc(C(=O)N3CCc4ccccc4C3)c2n1C,12%,x,x,x,x,x
COCCn1c(SCC(=O)c2ccccc2)nc2ccccc2c1=O,-28%,-8%,u,3%,u,u
O=[N+]([O-])c1ccc(-c2nc(NCC3CCCO3)c3ccccc3n2)cc1 (configuration not stated),-17%,6%,-16%,-9%,-6%,u
CC(CCc1ccccc1)NC(=O)Cc1ccccc1 (configuration not stated),-8%,2%,30%,-1%,u,9%
O=C1CC(Sc2nnc(-c3ccccc3O)o2)C(=O)N1c1ccccc1 (configuration not stated),x,4µM*,-6%,50µM*,9.2µM*,25%
COC(CN(C(=O)CCl)C(C(=O)NC1CCCCC1)c1ccc(Cl)cc1)OC (configuration not stated),u,22µM*,u,-4%,-6%,-8%
Cc1cccc(CNc2nc(-c3ccccc3CN(C)C)nc3ccccc23)c1,-27%,x,x,x,x,x
COc1ccc2nc(C)cc(C(=O)O)c2c1,12%,-3%,-14%,3%,-3%,13%
COc1cc2c(cc1O)C(Cc1ccc(O)cc1)[N+](C)(C)CC2 (configuration not stated),9%,x,x,x,x,x
C[n+]1c(-c2ccccc2)cc(-c2ccc(Cl)cc2)cc1-c1ccccc1,u,-3%,u,-6%,u,-20%
COc1ccc(CNC(=O)CN2C(=O)CSc3ccc(S(=O)(=O)N4CCC(C)CC4)cc32)cc1,-6%,4%,x,x,-1%[46.1 µM],x
COc1ccc(N(C(=O)c2ccncc2)S(=O)(=O)c2cccs2)cc1,-6%,25µM*,-18%[46.1 µM],4%,23%,6%
CCOC(=O)C1(CCOC)CCN(C(=O)Cc2ccsc2)CC1,-8%,12%,x,-6%,x,7%
N#CCCn1cc(C=C(C#N)C#N)c(-c2ccc(Cl)cc2)n1,u,1.3µM*,u,-22%,4%[46.1 µM],22%
COc1cccc(NC(=O)CSc2c3c(nc4ccccc24)CCCC3)c1,32µM*,-24%,u,-3%,u,u
COC(=O)c1cc2c(C)nn(-c3ccccc3)c2s1,6%,6%,21%,8%,10%,6.3µM*
CCCCN(CC)CCNC(=S)Nc1ccc2nc(N3CCN(C)CC3)cc(C)c2c1,-11%,12%,3.5µM*,-4%,u,0.89µM*
COc1ccccc1C/C(N)=N/OC(=O)c1cccs1,-6%,x,11µM*,-19%,10µM*,u
COC(=O)C1=C(C)NC(C)=C(C(=O)OCC(C)C)C1c1ccccc1[N+](=O)[O-] (configuration not stated),u,x,x,-29%,x,25µM*
